Compound activity: PubChem BioAssay, National Center for Advancing Translational Sciences (NCATS)
MCF10A rerep = A quantitative high throughput screen for small molecules that induce DNA re-replication in MCF 10a normal breast cells | actives 2.9% (n = 350,000) | Potency, µM (series often up to 46.1 µM), without a hit: top-dose activity, positive = re-replication, actives largely listed as activators | MCF 10A DNA re-replication, Hoechst nuclear intensity, 48 h | AID 624296, 2012; note: % of control where 0% means no effect; nearly all actives have a fitted effect of over 50% in size
12-LOX inh = Primary qHTS assay for inhibitors of human arachidonate 12S-lipoxygenase (ALOX12): Round 2; Polyunsaturated fatty acid lipoxygenase ALOX12 (Homo sapiens), P18054; purified 12hLO, xylenol orange hydroperoxide absorbance; Potency, µM (titrated, usually from 108 µM), for the others: at the top dose activity change, negative = inhibition, actives largely listed as inhibitors; actives 1.1% (n = 580,000); note: % is set by controls: 0 for no effect and ±100 for the full control effect
Target sequence (P18054 whole entry, looked up): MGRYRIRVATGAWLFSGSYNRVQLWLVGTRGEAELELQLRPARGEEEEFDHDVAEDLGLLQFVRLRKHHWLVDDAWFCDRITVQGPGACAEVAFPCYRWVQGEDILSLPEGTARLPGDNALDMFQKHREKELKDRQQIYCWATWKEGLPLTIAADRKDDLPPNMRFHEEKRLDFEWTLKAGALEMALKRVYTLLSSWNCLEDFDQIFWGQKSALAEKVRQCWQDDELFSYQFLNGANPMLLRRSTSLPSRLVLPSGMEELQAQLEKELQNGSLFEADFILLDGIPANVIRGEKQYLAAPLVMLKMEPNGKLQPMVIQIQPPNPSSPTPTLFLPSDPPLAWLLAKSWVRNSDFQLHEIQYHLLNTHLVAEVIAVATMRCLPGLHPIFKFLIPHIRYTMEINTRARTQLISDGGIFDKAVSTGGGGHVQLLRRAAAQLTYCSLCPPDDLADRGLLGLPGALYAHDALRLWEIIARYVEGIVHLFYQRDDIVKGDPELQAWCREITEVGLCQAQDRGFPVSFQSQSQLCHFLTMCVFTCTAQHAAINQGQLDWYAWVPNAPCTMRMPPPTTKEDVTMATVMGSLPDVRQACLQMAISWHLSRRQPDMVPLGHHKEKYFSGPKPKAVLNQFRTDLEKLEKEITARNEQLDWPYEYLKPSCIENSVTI
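Purified human 12hLO at 150 nM in 25 mM Hepes, 0.01% Triton X-100, pH 7.0, preincubated 15 min at room temperature with compound. Reaction started with 40 uM arachidonic acid, 30 min at room temperature. Hydroperoxide measured by Fe-xylenol orange, 573/405 nm absorbance ratio.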
PINK1 expr mod = A Quantitative High throughput Screen to Identify Chemical Modulators of PINK1 Expression; PINK1 immunofluorescence, high-content cytometry, 24 h; Potency, µM (doses to about 76.6 µM), for the others: top-dose activation (PINK1 increase), actives largely listed as activators; actives 0.2% (n = 410,000); AID 624263, 2012; active = well fitted activation curve with a large enough effect; inconclusive = small, poorly fitted or top-dose-only effect; cell line not stated here; note: % of control where 0% means no effect; nearly all actives have a fitted effect of over 65% in size
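A stable cell line was treated with compounds at 5 concentrations for 24 hours, with CCCP as control. PINK1 levels and mitochondrial localization were measured by immunofluorescence with mitochondrial, cell and nuclear markers after fixation, read by laser-scanning cytometry.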
KB-V1 MDR tox = qHTS assay for MDR1-selective chemotherapeutics: Primary screen using the drug-selected MDR subline cells KB-V1. KB-V1 MDR cells viability, CellTiter-Glo, 72 h. Potency, µM (top dose mostly 46.1 µM), most hits filed as cytotoxic. actives 3.4% (n = 400,000). AID 1347076, 2019; note: % is set by controls: 0 for no effect and ±100 for the full control effect; nearly all actives have a fitted effect of over 60% in size
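Readout: CellTiter-Glo luminescence, 10 min after addition. Cells: KB-V1 MDR subline, 72 h at 37 degrees C with compound. Analysis: corrected, normalized data fitted to concentration-effect curves.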
KB-3-1 tox = qHTS assay for MDR1-selective chemotherapeutics: Primary screen using the parental adenocarcinoma cell KB-3-1 | actives 1.4% (n = 400,000) | AID 1347075, 2019 | Potency, µM (titrated, usually from 46.1 µM), hits mostly cytotoxic | KB-3-1 viability, CellTiter-Glo ATP luminescence, 72 h; note: % is set by controls: 0 for no effect and ±100 for the full control effect; nearly all actives have a fitted effect of over 60% in size
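Cytotoxicity measured as CellTiter-Glo luminescence after 72 h at 37 C. Compound titrations were pinned onto drug-naive KB-3-1 parental adenocarcinoma cells grown in DMEM with 10% FBS, and normalized data fitted to concentration-response curves.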
SW480 rerep = A quantitative high throughput screen for small molecules that induce DNA re-replication in SW480 colon adenocarcinoma cells; SW480 DNA re-replication, Hoechst DNA content imaging, 48 h; actives 1.8% (n = 340,000); Potency, µM (highest dose often 46.1 µM), for the others: at the highest dose re-replication activation, most hits filed as activators; note: % of control where 0% means no effect; nearly all actives have a fitted effect of over 55% in size
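DNA re-replication was detected as more nuclei of elevated Hoechst intensity after 48 hr exposure to compound (23 nL pinned per well of 250 cells).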
An asterisk follows results filed as active; i = inactive; ? = inconclusive; · = no result shown; ! = not confirmed by another sample; [ ] = remark or other dose. This is a sample that favours compounds with a hit; in the whole collection about 5.8% have one here. Unless noted, calls come from the whole dose curve; as a rule, active = well fitted curve in the direction sought with a large enough effect; inconclusive = small, poorly fitted or top-dose-only effect, or another doubt; inactive = no such curve, though single readings can be large; an effect the other way counts as inactive or inconclusive. Potency is the fitted concentration of half-maximal effect.

SMILES	MCF10A rerep	12-LOX inh	PINK1 expr mod	KB-V1 MDR tox	KB-3-1 tox	SW480 rerep
N#CCSc1ccccc1C(=O)Nc1ccc2c(c1)CCC2	·	1.12µM*	·	·	·	·
CCOc1ccc(NC(=O)CN(c2ccccc2OCC)S(=O)(=O)c2ccccc2)cc1	·	-17.1%	6.3%	i	i	·
Cc1ccc(Nc2nc(-c3c(C)nc4sccn34)cs2)cc1	·	7.08µM*	·	·	·	·
O=C(NC1CCCCC1)C(c1ccccc1F)N(Cc1ccco1)C(=O)Cn1nnc2ccccc21 (centres undefined)	5.9%	-20.2%	6.3%	i	i	-2.0%
O=C1c2ccc3c4c(ccc(c24)C(=O)N1CCCCO)C(=O)N(CCCCO)C3=O	?	-3.7%	7.5%	?	3.66µM*	?
O=C(NC1CC(c2cc(NCCO)ncn2)C1)c1cc2ccccc2[nH]1 (centres undefined)	·	18.8%	·	·	·	·
CC(C)(C)Sc1ccc(/C=N/O)cc1[N+](=O)[O-]	4.0%	4.5%	-3.6%	23.1µM*	i	2.3%
CNC(=O)c1ccc(CN(C)C(=O)/C=C/c2ccc(S(=O)(=O)N3CCCCCC3)cc2)cc1	·	-12.7%	2.0%	i	i	·
N#C/C(=C/c1cccn1-c1cccc(C(=O)O)c1)c1ccc(Cl)cc1	?	44.7µM*	-1.5%	i	i	3.4%
O=C1OCCN1C(=O)[C@H]1[C@H](c2ccc(F)cc2)C(c2cccc(Cl)c2)=NN1c1ccc(Br)cc1	?	-16.7%	2.0%	i	?	1.3µM*
C[C@H]1CCC/C=C/[C@@H]2C[C@H](O)C[C@H]2[C@H](O)[C@H](S(=O)c2ccc(O)cc2)CC(=O)O1 (some centres undefined)	20.8%	39.8µM*	-2.0%	?	0.0092µM*	?
COc1ccc(N2CCN(c3nc(C(=O)N4CCC(C)CC4)cs3)CC2)cc1	·	-9.5%	·	·	·	·
O=C(NCCC1=CCCCC1)C1CCC(CNS(=O)(=O)c2ccccc2)CC1 (centres undefined)	?	-9.2%	13.9%	8.2µM*	i	-92.4%
COC(=O)c1ccc(OCc2cc(OC)c(Br)cc2OC)cc1	·	3.1%	·	·	·	·
O=C(Cn1c(COc2ccc(Cl)cc2)nc2ccccc21)NCC(F)(F)F	0.7%	-12.1%	1.6%	i	i	-3.7%
CCC(C)(C)C(=O)Nc1ncc(S(=O)(=O)c2ccc([N+](=O)[O-])cc2)s1	?	?	1.8%	i	i	?
O=C1ON=C(c2cccc([N+](=O)[O-])c2)/C1=C/c1ccc(O)cc1	?	7.94µM*	-1.5%	?	?	?
CN(CCc1ccccc1)C(C(=O)Nc1ccc2c(c1)OCCO2)c1ccnc2ccccc12 (centres undefined)	·	?	2.9%	23.1µM*	?	·
Cn1c(SCC(=O)N2CCc3ccccc32)nnc1-c1cccc(NC(=O)c2ccccc2F)c1	·	35.5µM*	·	·	·	·
CS(=O)(=O)Nc1cccc(-c2nccc(-n3ccnc3)n2)c1	·	22.4µM*	-1.0%	·	·	·
COc1ccc(Cc2noc(-c3ccc(OC)c(OC)c3)n2)cc1OC	?	5.8%	1.3%[38.3 µM]	11.6µM*	i	?
O=S(=O)(CCc1ccccc1Cl)c1ccccc1	·	-30.2%	·	·	·	·
COC(=O)c1ccc2nc(-c3cccc(Br)c3)c(CC3CCCCC3)n2c1	·	?	0.0%	13µM*	?	·
CCOC(=O)c1ccc(N2C(=O)c3n[nH]c(-c4cccs4)c3C2c2cccc(OC)c2)cc1 (centres undefined)	·	-8.7%	4.0%	i	?	·
Cc1cccc(/C=N/NC(=O)C2CC2)c1	·	15.5%	·	·	·	·
SMILES	MCF10A rerep	12-LOX inh	PINK1 expr mod	KB-V1 MDR tox	KB-3-1 tox	SW480 rerep
Cc1[nH]c2ccccc2c1/C=N/NC(=S)NCc1ccccc1	?	35.5µM*	9.3%	i	i	-48.7%
Cc1cc(/C=C2\SC(=O)N(C)C2=O)c(C)n1-c1ccc(O)cc1	?	?	1.6%	i	i	-24.1%
O=c1c2ccccc2nc(/C=C/c2cc(Br)ccc2O)n1CCCO	?	?	-0.3%	?	20.6µM*	?
Cc1[nH]c(C(=O)NOCc2ccccc2)c(C)c1C(=O)OC(C)C	·	3.6%	·	·	·	·
CC(C)(C)c1ccc2cc(C(=O)N3CCCCC3)[nH]c2c1	·	-0.1%	·	·	·	·
NC1=C(Cl)C(=O)c2ccccc2C1=O	?	?	-0.3%	i	?	16.4µM*
CC(=O)c1cccc(NC(=O)c2cc3c(s2)-c2c(C)cccc2OC3)c1	·	?	4.9%	i	i	·
CC(=O)Nc1ccc(NC(=O)C2(C)CC2(Cl)Cl)cc1Cl (centres undefined)	·	11.8%	·	·	·	·
O=C(CCCN1C(=O)/C(=C/c2cccc(Br)c2)SC1=S)Nc1ccccn1	?	0.0%	-2.4%	14.6µM*	5.8µM*	?
Cc1cc2cc(C#N)c(N3CCN(S(C)(=O)=O)CC3)nc2cc1C	-52.9%	?	-1.3%	18.4µM*	i	-1.9%
O=C(C/C=N/OCc1c(Cl)cccc1Cl)c1ccc(Cl)cc1	23.1µM*	-2.8%	0.7%	i	i	16.1%
CC(C)c1ccc(-c2cc(C(=O)N3N=C(C(F)F)CC3(O)C(F)F)c3ccccc3n2)cc1 (centres undefined)	4.47µM*	-3.0%	?	?	?	?
Cn1c(CNC(=O)C(Cc2ccccc2)NC(=O)Cc2ccc(Cl)cc2)cc(=O)n(C)c1=O (centres undefined)	·	4.7%	·	·	·	·
Cc1c(C(=O)C(=O)Nc2ccc(C(N)=O)cc2)c2ccccc2n1C	·	1.6%	·	·	·	·
CCn1c(/C=C/c2c[nH]c3ccccc23)nc2ccccc2c1=O	20.6µM*	-21.7%	?	i	i	?
Cc1c(Br)c(=O)oc2c(Br)c(O)ccc12	-1.4%	9.4%	-1.2%	i	i	5.1%
COc1ccc2oc(=O)c(-c3nnc(NCc4ccco4)s3)cc2c1	7.31µM*	0.0%	1.5%	?	?	8.91µM*
COc1cccc(-c2cc(C(=O)NCCCN3CCOCC3)c3ccccc3n2)c1	·	-19.6%	·	·	·	·
COc1ccc(-c2nnc3ccc(SCC(=O)N4CCCCCC4)nn23)cc1OC	4.9%	23.3%[57.4 µM]	1.0%	i	i	-4.4%
O=C(c1ccc(-n2c(SCc3cccc(F)c3)nc3ccccc3c2=O)cc1)N1CCOCC1	15.9%	1.6%	0.4%	?	?	1.1%
COc1cc(C(=O)N2CCN(S(=O)(=O)c3ccc(F)cc3)CC2)cc(OC)c1OC	8.7%	2.6%	-13.6%[38.3 µM]	20.6µM*	i	2.6%
